# Rab9 promoter act: qHTS Assay for Rab9 Promoter Activators | Huh7 Rab9 promoter-luciferase reporter, luminescence, 24 h | Potency, µM (series often up to 9.22 µM), hits mostly activators | 320,000 compounds, 2.8% hits | AID 485297, 2010; note: nearly all actives have a fitted effect of over 60% in size
#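 Cells were plated at 1500 per well in reduced-serum medium with 10% FBS and left 2 h. Compound in DMSO was then added for 24 h at 37 °C. Reporter signal was read by luminescence after 10 min with luciferase detection reagent.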
# SMN2 splice up: qHTS Assay for Enhancers of SMN2 Splice Variant Expression. HEK293 SMN2-luciferase splicing reporter, luminescence, 30-36 h. Potency, µM (titrated, usually from 46.1 µM), most hits filed as activators. 210,000 compounds, 2.8% hits; note: nearly all actives have a fitted effect of over 55% in size
#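 HEK293 cells carry an SMN2 […]–luciferase reporter in which exon 7 inclusion puts luciferase in frame. Cells were plated 10-12 h before compound addition, then incubated 30-36 h at 37C. ONE-Glo luminescence was read; sodium butyrate at 4.5 mM final served as control.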
# NPC1 promoter act: qHTS Assay for NPC1 Promoter Activators | Huh7 NPC1 promoter luciferase reporter, 24 h | Potency, µM (doses to about 9.22 µM), actives largely listed as activators | 320,000 compounds, 2.4% hits; note: nearly all actives have a fitted effect of over 60% in size
#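 Luminescence from an NPC1 promoter-driven luciferase reporter in stably transfected Huh7 cells was measured after 24 h compound treatment at 37 °C, followed by 10 min ambient incubation with luciferase detection reagent.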
# ELG1 genotoxic: qHTS screen for small molecules that induce genotoxicity in human embryonic kidney (HEK293T) cells expressing luciferase-tagged ELG1; Potency, µM (highest dose often 46 µM), actives largely listed as activators; 330,000 compounds, 1.3% hits; HEK293T ELG1-luciferase reporter, luminescence, 16 h; note: nearly all actives have a fitted effect of over 60% in size
#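 HEK293T cells expressing luciferase-tagged ELG1 were treated with compound or DMSO for 16 hr at 37°C. Luciferase activity was then read after 30 min with ONE-Glo at room temperature; rising signal flags genetic stress.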
# FLuc modulator: qHTS profiling assay for firefly luciferase inhibitor/activator using purifed enzyme and Km concentrations of substrates (counterscreen for miR-21 project). 360,000 compounds, 6.9% hits. Potency, µM (highest dose often 57.5 µM), actives largely listed as inhibitors. purified FLuc, Km substrates, luminescence inhibition; note: nearly all actives have a fitted effect of over 55% in size
# Target sequence (P08659 whole entry, looked up): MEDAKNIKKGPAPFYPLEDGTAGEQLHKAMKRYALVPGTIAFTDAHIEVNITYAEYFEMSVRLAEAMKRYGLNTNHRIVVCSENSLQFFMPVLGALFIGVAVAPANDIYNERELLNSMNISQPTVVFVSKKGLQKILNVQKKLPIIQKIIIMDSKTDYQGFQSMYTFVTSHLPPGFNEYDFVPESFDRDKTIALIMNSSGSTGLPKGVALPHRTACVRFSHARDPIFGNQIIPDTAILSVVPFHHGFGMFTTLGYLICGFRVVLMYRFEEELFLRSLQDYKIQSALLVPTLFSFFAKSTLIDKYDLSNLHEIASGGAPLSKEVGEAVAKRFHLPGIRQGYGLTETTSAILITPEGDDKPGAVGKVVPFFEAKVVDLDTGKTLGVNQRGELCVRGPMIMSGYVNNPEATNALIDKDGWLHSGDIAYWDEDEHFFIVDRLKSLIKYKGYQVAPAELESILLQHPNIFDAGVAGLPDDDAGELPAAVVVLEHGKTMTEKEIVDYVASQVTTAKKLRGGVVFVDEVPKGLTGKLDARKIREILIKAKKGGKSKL
#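 Purified P. pyralis luciferase (10nM final) with 10uM D-luciferin and 10uM ATP (Km levels) in 50mM Tris acetate pH 7.5, 10mM Mg acetate, 0.01% Tween-20, 0.05% BSA; qHTS 6-point titration, ~60 µM downward; luminescence read.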
# Hits are given with their value; . = inactive; ? = inconclusive; / = no result given; [ ] = remark or other dose. This is a sample that favours compounds with a hit; in the whole collection about 7.5% have one here. Calls come from the whole dose curve; as a rule, active = well fitted curve in the direction sought with a large enough effect; inconclusive = small, poorly fitted or top-dose-only effect, or another doubt; inactive = no such curve, though single readings can be large; an effect the other way counts as inactive or inconclusive.
SMILES,Rab9 promoter act,SMN2 splice up,NPC1 promoter act,ELG1 genotoxic,FLuc modulator
CC(=O)c1ccc(NC(=O)Nc2ccc([N+](=O)[O-])cc2)cc1,.,13µM,?,?,.
CC(C)CNC(=S)Nc1ccc(S(N)(=O)=O)cc1,.,.,.,.,.
Brc1ccc(C2=Nc3cccc4cccc(c34)N2)o1,.,.,.,.,12µM
Nc1nonc1-c1noc(-c2ccccc2Br)n1,.,?,.,?,17µM
N#CCc1nn(-c2ccccc2)c2ncnc(N)c12,.,/,.,.,.
Cc1ccc(C(=O)Nc2sc(C)c(-c3ccccc3)c2C(N)=O)cc1[N+](=O)[O-],.,.,.,2.9µM,3.4µM
COc1ccc(/C=N/Nc2nc3ccccc3[nH]2)c(OC)c1OC,?,/,?,?,1.5µM
Cc1ccc(CNC(=O)c2nn(C)c(C)c2[N+](=O)[O-])cc1,.,.,.,.,.
COc1cccc(CNC(=O)c2oc3c(c2C)-c2nn(Cc4cccc(Cl)c4)cc2CC3)c1OC,/,/,/,/,.
CC1CC(C)(C)Nc2ccc(N=O)cc21 (configuration not stated),.,.,.,.,.
CCC(=O)NC1Cc2ccccc2C(c2ccccc2)C1 (configuration not stated),/,.,/,/,/
Nc1nccc(/C=C/c2c(F)cccc2Cl)n1,?,?,.,?,24µM
CC(C)c1ccc(C(=O)CSc2n[nH]c(-c3ccncc3)n2)cc1,.,.,.,.,15.1µM
C/C(=N\NC(=O)c1cc(Br)ccc1O)c1cccs1,3.5µM,18µM,2µM,?,11µM
NS(=O)(=O)c1ccc(CCNS(=O)(=O)c2ccc(Cl)nc2)cc1,.,/,.,.,.
CCOc1ccc(NC(=O)c2cc(OC)nc3ccccc23)cc1,.,/,.,.,.
Cc1cc(C(=O)NCCCN2CCOCC2)n(-c2ccccc2)n1,.,?,.,.,.
O=C(COC(=O)Cc1cccs1)NCc1ccc(F)cc1,.,/,.,.,.
COC(=O)[C@@]1(Cc2ccccc2)[C@H]2c3cc(C(=O)N(C)C)n(Cc4ccccc4)c3C[C@H]2CN1C(=O)c1ccccc1,/,.,/,/,/
COc1cc(-c2nc(Cc3ccccc3Cl)no2)cc(OC)c1OC,.,.,.,.,.
CCN1CCN(Cc2c(O)ccc3c2O/C(=C\C=C\c2ccccc2)C3=O)CC1,.,.,.,.,11µM
Cc1nnc(NC(=O)c2ccc3c(c2)C(=O)N(CC2CCCO2)C3=O)s1 (configuration not stated),.,.,.,.,5.4µM
Cc1cc(C(=O)NCCC2=CCCCC2)c(C)o1,10µM,11µM,1µM,?,?
c1nc(NCCc2cnc[nH]2)c2[nH]cnc2n1,/,.[9.22 µM],/,/,/
COc1cc(-c2nc3ccccn3c2/N=C/c2cc(OC)c(O)cc2Cl)ccc1O,.,/,.,.,?
SMILES,Rab9 promoter act,SMN2 splice up,NPC1 promoter act,ELG1 genotoxic,FLuc modulator
Cc1cccc(OCC(=O)Nc2nc3ccc([N+](=O)[O-])cc3s2)c1,.,.,.,.,.
O=[N+]([O-])c1cc(Br)c(OCc2nnc(-c3ccccc3)o2)c(Br)c1,.,.,.,.,?
O=C(N/N=C/c1ccc(Br)cc1)c1ccccc1-n1cccc1,.,.,.,.,.
COc1ccccc1/C=C1\N=C(C(C)(C)C)OC1=O,.,/,.,.,17µM
COc1ccccc1C(=O)Nc1nc(-c2ccc3c(c2)OCCO3)cs1,.,.,.,.,?
Cc1ccc(C(=O)NC(=S)Nc2cccnc2Cl)cc1,2.82µM,/,2.51µM,?,12µM
CC(C)(C)OC(=O)NCc1n[nH]c(=S)n1C1CC1,.,/,.,.,.
Cc1ccc(-c2nnc3ccccc3c2C(=O)Nc2ccccc2F)cc1,/,/,/,/,.
CC(=O)c1sc(Nc2ccc(C)cc2)nc1C,.,.,.,.,.
O=C(CSCc1ccc(Cl)cc1)Nc1cccc(C(=O)O)c1,.,/,.,.,?
Cc1cc2oc(=O)c(CC(=O)O)c(C)c2c2occ(C(C)(C)C)c12,.,/,?,.,21µM
O=C(O)c1ccc2c(c1)C(=O)N(c1cccc(-c3nc4ccccc4s3)c1)C2=O,.,/,.,.,2.4µM
COc1cccc(CN2CCSCC2)c1,.,.,.,.,.
Cc1oc(/N=C/c2cccc3ccccc23)c(C#N)c1C,.,.,.,.,.
CC1(C)Cc2nc3sc4c(SCC(=O)NCc5ccco5)ncnc4c3cc2CO1,?,?,.,2.1µM,5.4µM
O=C(Nc1nccs1)c1cccc(N2C(=O)C3C4C=CC(C4)C3C2=O)c1 (configuration not stated),.,.,.,.,.
CCCn1c(-c2cc(OC)c(OC)c(OC)c2)nc2nc3ccccc3nc21,.,?,.,.,.
O=c1c2c(-c3ccccc3)csc2ncn1/N=C/c1c2ccccc2cc2ccccc12,.,.,.,.,.
COc1ccc(-c2nc(SCC(=O)c3ccc(Br)cc3)n[nH]2)cc1,/,.,/,/,.
CCn1c(SCC(=O)O)nnc1-c1cccnc1,.,/,.,.,.
COC(=O)c1sccc1N/N=C/c1cccc(Oc2ccccc2)c1,2.2µM,?,3.2µM,2.3µM,1.9µM
CN(Cc1ccc(Cl)cc1)C(=O)CNC(=O)C12CC3CC(CC(C3)C1)C2,.,/,.,.,.
CCC(=O)Nc1cc2nn(-c3ccc(OC)cc3)nc2cc1C,?,.,0.1µM,0.41µM,0.3µM
CC(=O)Nc1ccc2c(c1)OCCOCCOc1cc(NC(C)=O)ccc1OCCOCCOCCO2,.,.,.,.,.
O=c1nc2sc3ccccc3n2c(=O)n1-c1cccc(Cl)c1,?,/,.,4.61µM,.
SMILES,Rab9 promoter act,SMN2 splice up,NPC1 promoter act,ELG1 genotoxic,FLuc modulator
COc1ccc(/C=N/Nc2cc(C)nc(N3CCOCC3)n2)cc1,.,/,.,.,2.39µM
COc1ccc(-n2c(SC3CCOC3=O)nc3ccccc3c2=O)cc1Cl (configuration not stated),.,.,.,.,.
Cc1cc(OCC(=O)N2CCOCC2)ccc1NC(=O)c1ccccc1C,/,/,.,?,7.6µM
N#CC1=C(Nc2ccc(Br)cc2)CCC1,.,/,.,?,.
Clc1nc(-c2ccccn2)nc2scc(-c3ccccc3)c12,4.47µM,5.62µM,?,?,0.379µM
COC(=O)c1ccccc1NC(=O)COC(=O)c1ccccc1N=Nc1ccc(N(C)C)cc1,.,?,.,.,12µM
O=C1CCCC(O)=C1C=Nc1ccc2c(c1)oc1ccccc12,?,?,.,.,2.1µM
O=C(Nc1ccccc1C(F)(F)F)c1c(F)cccc1Cl,.,.,.,.,.
O=C(CSc1nnc2ccc3ccccc3n12)c1ccc(F)cc1,?,/,.,/,6.75µM
